In publication PMC5540273 (PLoS ONE, 2017):

The compounds below were run on LCK. Conditions: concentration: 1 μM, replicates: in singlicate; n = 1.
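Also: KINOMEscan kinase panel screen.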

| Compound | %Inh |
| --- | --- |
| CSc1ccc(-c2cc3ncnc(SCC(=O)O)c3s2)cc1 | 0% |
| COc1ccc(Nc2nccc(N3CCC(NC(=O)Nc4cc(C)ccc4C)C3)n2)cc1 (centres unmarked) [GSK1379741] | 0% |
| Nc1nc(-c2ccc3c(N)n[nH]c3c2)cc(N2CCCC2)n1 [GSK2227430] | 0% |
| c1ccc(-c2n[nH]cc2-c2ccnc3ccccc23)nc1 [GW271431] | 17% |
| O=C1NC(=O)C(N2CCc3ccccc32)=C1c1cccc(Cl)c1 [SB-408010] | 10% |
| COc1ccc(Nc2ncc(C#N)c(Nc3ccccc3C(N)=O)n2)cc1N1CCN(C)CC1.Cl [GSK1558669] | 100% |
| Cc1ccc(NC(=O)c2ccnc(N3CCN(C)CC3)c2)cc1-c1ccc(C(=O)NCC2CC2)cc1 [GW775604] | 0% |
| Cc1nnc(-c2ccc3occ(-c4ccc(C(C)O)cc4)c3c2)o1 (centres unmarked) | 2% |
| CC(C)(CN)c1nc(-c2ccc(Cl)c(O)c2)c(-c2ccncc2)[nH]1.O=C(O)C(F)(F)F [SB-477794] | 99.2% |
| COc1ccc(COc2cc(-n3cnc4ccccc43)sc2C(N)=O)cc1 [GSK1024304] | 16% |
| CCc1nc(-c2cccc(C)c2)c(-c2ccnc(NCc3ccccc3)c2)s1 | 0% |
| NS(=O)(=O)c1cccc(-c2ccc3nccc(-c4cccc(S(N)(=O)=O)c4)c3c2)c1 [GW867253] | 0% |
| Cc1cccc(-c2nc(Nc3ccc4ncsc4c3)c3ccccc3n2)n1 [GW867588] | 9% |
| CC(C)Oc1ccc2c(-c3ccnc(Nc4ccc(N5CCN(C)CC5)cc4)n3)cnn2n1 [GW696155] | 92.6% |
| CN(C(=O)c1ccc(-c2cc(-c3c[nH]nc3-c3ccccn3)ccn2)cc1)C1CCOCC1 [GW810083] | 0% |
| COc1cc(Nc2nccc(N3CCC(NC(=O)c4cccc(NC(C)=O)c4)C3)n2)cc(OC)c1OC (centres unmarked) [GSK1379754] | 30% |
| O=C(NCCCN1CCOCC1)c1cccc(Nc2nccc(Nc3ccc(Oc4ccccc4)cc3)n2)c1 [GW663929] | 99.3% |
| COc1cc2c(cc1OC[C@@H](O)CO)ncc1c3ccc(C#N)cc3[nH]c21 | 0% |

| Compound | %Inh |
| --- | --- |
| COc1ccc(CNC(=O)NC2CCN(c3ccnc(Nc4ccc(OC)cc4)n3)C2)cc1 (centres unmarked) [GSK1379727] | 8% |
| COc1ccc(S(=O)(=O)NC2CCN(c3cc(C)nc(Nc4cccc(C#N)c4)n3)CC2)cc1.O=C(O)C(F)(F)F [GSK1653539] | 8% |
| N#Cc1ccc(-c2cc(-c3c[nH]nc3-c3ccccn3)ccn2)cc1 [GW693028] | 0% |
| c1ccc(-c2cc(-c3c[nH]nc3-c3ccccn3)ccn2)cc1 [GW576604] | 0% |
| NCC(NC(=O)c1cc(-c2cn[nH]c2)c(-c2ccnc3[nH]ccc23)s1)c1ccccc1.O=C(O)C(F)(F)F.O=C(O)C(F)(F)F (centres unmarked) [GSK1325775] | 4% |
| Cn1cc(-c2ccc3c(c2)CCN3C(=O)Cc2ccccc2Cl)c2c(N)ncnc21 [GSK2608885] | 99.5% |
| O=c1cc(N2CCOCC2)nc2n(Cc3cccc(Cl)c3Cl)c(C3CC3)nn12 [GSK2358994] | 23% |
| COc1cc2c(cc1OCCN1CCN(C)CC1)ncc1c3ccc(C#N)cc3[nH]c21 | 57% |
| Cl.Nc1ncnc2occ(-c3ccc(NC(=O)Nc4cc(C(F)(F)F)ccc4F)cc3)c12 [SB-707548] | 88% |
| O=C1Cc2cc(Nc3nc(NCc4cccc(S(=O)(=O)C(F)(F)F)c4)ncc3C(F)(F)F)ccc2N1 | 0% |
| Cc1nnc(-c2ccc(C)c(-c3ccc(C(=O)Nc4ccc(NS(C)(=O)=O)cc4)cc3)c2)o1 [GW702865] | 17% |
| O=c1cc(N2CCOCC2)nc2n(Cc3cccc(F)c3)ccn12 [GSK2297430] | 23% |
| COc1ccc(Nc2nccc(N3CCC(NC(=O)Nc4cccc(C(C)=O)c4)C3)n2)cc1 (centres unmarked) [GSK1379731] | 0% |
| CCCCCc1nc2c(N)ncnc2n1CCCCC [SKF-97255] | 5% |
| Nc1nccc(-c2c(-c3ccc(F)cc3)ncn2C2CCN(CC(F)(F)F)CC2)n1 [SB-236560] | 0% |
| Fc1ccc(-c2ncn(CCCN3CCOCC3)c2-c2cccnc2)cc1 [SB-211743] | 20% |
| O=C(Nc1cccc(-c2nn3ncccc3c2-c2ccnc(Nc3cccc(C(F)(F)F)c3)n2)c1)c1c(F)cccc1F [GSK299495] | 98.2% |
